# Among all 6,200 compounds or so, about 2,900 (47%) were called active. So high a share suggests a set chosen from earlier hits. The list shows a part of the results. A number with no mark means an inactive call. No stated cut-off is given here; in the data, active means inhibition above about 50%; inactive means the rest.
# Experiment: Mycobacterium tuberculosis growth inhibition, primary screen (AID 1259343)
# Details: inhibition: at 10 µM, stronger effect = higher value; outcome: 10 uM
row,SMILES,inhibition
1,COc1ccc2cc(C(=O)C3CCCN(C(=O)CCC(=O)c4ccc(F)cc4)C3)ccc2c1 (stereo not given),87.2% (active)
2,Cc1cc(C)c(C#N)c(N2CCN(Cc3ccc(Cl)cc3)CC2)n1,47.2%
3,Cc1cccc(CN(C)C)c1OC(=O)N(C)C,3.93%
4,Cc1cnc(NC(=O)c2ccc(N(C)C3CCCCC3)cc2)s1,45.9%
5,O=C(O)c1cn(Cc2ccccc2)nc1OCc1ccccc1,72.7% (active)
6,N#CCCSc1nc2ccc([N+](=O)[O-])cc2s1,52% (active)
7,c1ccc(-c2nc(SCC3CCOCO3)oc2-c2ccccc2)cc1 (stereo not given),-19.9%
8,CCCCCOc1ccc(C(=O)N2CCC(O)(c3ccccc3)CC2)cc1OCCCCC,35.2%
9,O=C(NCc1ccc(S(=O)(=O)N2CCCCC2)cc1)NCc1cccc(C(F)(F)F)c1,91.4% (active)
10,O=S(CSc1nc(Br)ns1)c1nc(Br)ns1 (stereo not given),102% (active)
11,C=CCNc1nc(-c2cc(F)ccc2F)cs1,45.9%
12,COc1ccc(C(=O)c2ccc(O)cc2)c(O)c1O,55.4% (active)
13,O=C(Cc1cc(-c2cc3ccccc3o2)on1)Nc1cccc(F)c1,38.6%
14,Cc1ccc(-c2cc(C(=O)O)n3nc(C(C)(C)C)cc3n2)cc1,103% (active)
15,CCc1ccc(N2C(=O)C3N=NN(Cc4ccc(C)cc4)C3C2=O)cc1 (stereo not given),60.1% (active)
16,CCc1ccc(C(=O)NCc2cccc(C(=O)Nc3ccncc3)c2)o1,51.8% (active)
17,c1ccc(CC[P+](c2ccccc2)(c2ccccc2)c2ccccc2)cc1,62.6% (active)
18,COc1cc(NC(=O)c2ccc(N3CCC(C)=N3)cc2)cc(OC)c1,71% (active)
19,CSc1c(C#N)c(=O)[nH]c2sc(C#N)c(N)c12,29.1%
20,COc1ccc(-c2cc3nc(C)cc(NC(C)c4ccccc4)n3n2)cc1OC (stereo not given),26.1%
21,Nc1nnc(SCc2ccc(Br)cc2F)s1,28.8%
22,CCCC(C)NC(=O)COc1ncnc2scc(-c3ccc(C)cc3)c12 (stereo not given),49.2%
23,CCOc1ccc(NC(=O)c2cn(-c3cc(N4CCOCC4)ncn3)cn2)cc1,74.7% (active)
24,O=C1c2ccccc2C(=O)c2c1ccc(O)c2O,101% (active)
25,CC(C)Oc1cccc(CN2CCN(c3ccnc(N(C)C)n3)CC2)c1,91% (active)
26,O=C(CNc1ccc(Cl)cc1F)N1CCN(c2ccccc2)CC1,16.7%
27,FC(F)(F)c1cc(-c2ccco2)nc2c1cnn2Cc1cccnc1,37%

row,SMILES,inhibition
1,CC(C)C(=O)N1CCC1(C)C(=O)Nc1ccc(-n2cccc2)cc1 (stereo not given),92.6% (active)
2,CCC(C)(C)c1ccc(Oc2ccc(N)cc2)cc1,21.9%
3,Cc1cccc(OCCN(C)c2cnn(-c3ccc(F)cc3F)c(=O)c2Cl)c1,14.4%
4,Fc1cc(F)cc(Oc2ccc3c(C4CC4)noc3n2)c1,95.3% (active)
5,O=C(O)c1cc[c]([Hg][Cl])cc1,33.6%
6,C=C(C)CN=c1scc(C)n1N=Cc1sccc1C,21.6%
7,CCC(C)C(=O)Nc1ccc(Cl)c2cccnc12 (stereo not given),-29.8%
8,COc1cccc(Nc2nccc3c2cc(-c2ccccc2)n3C)c1,87.3% (active)
9,CC(OC(=O)c1ccc([N+](=O)[O-])o1)C(=O)Nc1ccccc1OC(F)F (stereo not given),101% (active)
10,CN(C)c1ccc(-c2nc3c(C(=O)NNc4cccc(Cl)c4)cccc3[nH]2)cc1,85.1% (active)
11,COc1ccc(CC(=O)Nc2cc(-c3cccs3)nn2-c2nc(C)c(C)c(=O)[nH]2)cc1,99.9% (active)
12,CC(OC(=O)c1ccco1)C(=O)Nc1ccc(OC(F)F)c(Cl)c1 (stereo not given),4.36%
13,Cc1ccc(N=C2NN=C(c3cc(F)ccc3F)CS2)c(C)c1,31.9%
14,c1ccc(COC2CCN(CCOc3ccccc3)CC2)cc1,50.1% (active)
15,CCCc1nc(C(=O)N2CCOC(c3ccc(Cl)cc3)C2)cs1 (stereo not given),28.4%
16,O=C1C(Cl)=C(Nc2cccc(Br)c2)C(=O)N1Cc1ccc(Br)cc1,61% (active)
17,Nc1[nH]n(-c2ccccc2)c(=O)c1N=Nc1ccc2ncsc2c1,-3.23%
18,COc1cccc(C(=O)Nc2cc(-c3ccco3)nn2-c2nc(C)c(C)c(=O)[nH]2)c1OC,98.4% (active)
19,O=c1cc(CSc2ccc(Cl)cc2)nc2nc[nH]n12,30%
20,COc1ccccc1CCNc1nncc(-c2ccccc2)n1,inactive
21,O=C(c1ccccc1)C1CCCN(Cc2nc(COc3ccccc3)no2)C1 (stereo not given),inactive
22,Cc1nc(-n2nc(-c3ccco3)cc2NC(=O)c2c(F)cccc2F)[nH]c(=O)c1C,99.8% (active)
23,N#Cc1nc(-c2ccc(COc3ccc(Cl)cc3)o2)oc1NCC1CCCO1 (stereo not given),46.9%
24,Cc1csc2cc(C(=O)NC3CC(C)CC(C)(C)C3)cnc12 (stereo not given),41%
25,Cn1cccc1C(=O)OCc1nc2scc(-c3ccccc3)c2c(=O)[nH]1,37.5%
26,c1cncc(COC2CCCN(Cc3nc(-c4ccc5c(c4)OCO5)no3)C2)c1 (stereo not given),75.8% (active)
27,COCCCn1c(=S)[nH]c2sc3c(c2c1=O)CCCC3,20.5%

row,SMILES,inhibition
1,COc1ccc(C[C@H](N)C(=O)N[C@@H]2[C@@H](CO)OC(n3cnc4c(N(C)C)ncnc43)[C@@H]2O)cc1 (stereo not given in full),66.6% (active)
2,CCC(=O)Nc1cc(C)nn1-c1nc(C)c(C)c(=O)[nH]1,99.7% (active)
3,Cc1cc(C)c2ccc(O)cc2n1,83.4% (active)
4,CC(C)(C)c1cc2nc(C(=O)O)cc(-c3cccc(C(F)(F)F)c3)n2n1,43.3%
5,N#Cc1ccc(NCCc2cccc(F)c2)cn1,36.5%
6,O=C(CSc1ncnc2c1cnn2-c1ccc(F)cc1)Nc1ccon1,68.2% (active)
7,COc1cccc(OCc2n[nH]c(=S)o2)c1,79.7% (active)
8,Oc1cc(CCC2CCCCN2)cc(-c2ccncc2)c1 (stereo not given),45.4%
9,Cc1nc2c(-c3ccccc3)c[nH]n2c(=O)c1C,23.2%
10,Cc1cc(OCC(=O)Nc2ncn[nH]2)c(C)cc1Br,71.5% (active)
11,O=c1[nH]nc2nc(N3CCCCC3)nc(N3CCCCC3)n12,18.9%
12,CN(Cc1ccc(F)cc1)C(=O)NCc1ccc2c(c1)OCO2,67.4% (active)
13,Fc1ccccc1CSc1ncnc2c1nnn2Cc1ccccc1F,94.8% (active)
14,Clc1ccc2c(c1)C(N1CCNCC1)=Nc1ccccc1O2,81.5% (active)
15,CC(C)c1ccc(NC(=O)CCN2CCN(CC3CCCO3)CC2)cc1 (stereo not given),83.5% (active)
16,Cc1ccccc1N1CCN(Cc2cc(C#CCO)cs2)C(C)C1 (stereo not given),-56.2%
17,O=C(O)C1CCN(c2ncnc3cc(-c4ccc(F)cc4)sc23)CC1,14.5%
18,C=CC[C@H]1CC(C)=C[C@H](CC=C)N1Cc1ncccc1C(=O)O,-5.55%
19,O=c1[nH]c(=S)[nH]c(O)c1N=Nc1ccc2c(c1)OCCO2,38.2%
20,O=C(/C=C/C(=O)Oc1ccccc1C(=O)O)Oc1ccccc1C(=O)O,26.7%
21,Fc1ccccc1CNCC1(c2ccnc(-c3ccc(Cl)cc3)c2)CC1,44%
22,COc1ccc(C(N)c2csc(Nc3cc(Oc4ccccc4)ncn3)n2)cc1 (stereo not given),58.8% (active)
23,Oc1ccc2ccccc2c1C=NC1CC1,37.4%
24,OCc1ccc(-c2ccc(-c3ccc(CO)s3)o2)s1,48.6%
25,COc1ccc(CNS(=O)(=O)c2ccc3c(c2)CCCC3)cc1,-18%
26,OC(c1ccccc1)c1ncc(-c2ccc(Oc3ccccc3)cc2)[nH]1 (stereo not given),36.3%
27,CCC(Nc1ccccc1)c1nc(C2CCC2)no1 (stereo not given),44.9%

row,SMILES,inhibition
1,Cc1cccc(N2CCN(c3ccc4nnc(C5CC5)n4n3)CC2)c1C,85.7% (active)
2,CCc1ccc(Nc2ccc([N+](=O)[O-])c3nonc23)cc1,85.6% (active)
3,O=C1c2ccccc2C(=O)N1CC1CC2C=CC1C2 (stereo not given),38.1%
4,COC(=O)Cc1ccc(NC(=O)c2cnccn2)cc1,87.5% (active)
5,NC(=S)NN=Cc1ccc(-c2ccc(SC(F)F)cc2)o1,103% (active)
6,CCn1c(C)c(C(=O)CN(C(=O)c2ccc(Br)cc2)C2CCCCC2)c(C)c1C(=O)OC,22.6%
7,Cc1nn2c(-c3cccc(C(F)(F)F)c3)cc(C(=O)O)nc2c1-c1ccccc1,89.3% (active)
8,O=Cc1ccc(-c2ccc(Cl)cc2Cl)[nH]1,91.2% (active)
9,CCC(C)(C)C1CCc2sc3ncnc(NCCN4CCOCC4)c3c2C1 (stereo not given),85% (active)
10,Cc1nc(-c2ccccn2)[nH]c(=O)c1CC(=O)N1CCc2ccccc2C1,67.7% (active)
11,COc1ccc(-c2oncc2-c2ccccc2)c(O)c1,-29.6%
12,Clc1cnc(NN=Cc2ccco2)c(Cl)c1,85.9% (active)
13,CSc1nc2cc(NC(=S)NC(=O)c3ccccc3)ccc2s1,91.3% (active)
14,CCCCOc1ccc(NC(=O)CC2CCCC2)cn1,99.4% (active)
15,Fc1ccc(Br)cc1C1Nc2cccc3cccc(c23)N1,14.4%
16,COc1ccccc1N1C(=O)CC(SC(N)=N/N=C(C)\C=C\c2ccc(N(C)C)cc2)C1=O (stereo not given),-2.66%
17,CN(Cc1cc(-c2ccncc2)no1)Cc1cc2ccccc2o1,23.3%
18,CC(C)(C)N=C1NN=C(c2c[nH]c3ccccc23)CS1,-10%
19,COc1cc(OC)c2c(OC)c(-c3ccc4c(c3)OCO4)c(=O)oc2c1,70.6% (active)
20,CS(=O)c1c(Cl)cccc1NC(=O)N1CCN(c2ncc(Cl)cc2Cl)CC1 (stereo not given),-25.6%
21,FC(F)(F)c1ccc(Oc2ccc3c(C4CC4)noc3n2)cn1,92.3% (active)
22,O=C(NCC1COc2ccccc2O1)C1Cc2cc(Cl)ccc2O1 (stereo not given),67% (active)
23,Fc1cccc(CNCC2CC(c3ccc(Cl)c(Cl)c3)=NO2)c1 (stereo not given),57.1% (active)
24,O=C(CCc1ccccc1)N1CCC(c2nc(-c3ccc(C(F)(F)F)cc3)no2)CC1,83.2% (active)

# Reference: PubChem BioAssay AID1259343 (VanderVen Lab, College of Veterinary Medicine, Cornell …, 2017)
